Here are results for 1 compound from PubChem BioAssay AID504656 (National Center for Advancing Translational Sciences (NCATS), 2011).

Active and inactive are the calls of the source.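 How the source made its calls: active means any inhibition of parasite growth seen in the dose series, which yields a fitted potency; inactive means compounds showing no inhibition.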

This assay is described as follows: Inhibitors of Cruzain: Trypanosoma Cruzi Growth Inhibition Assay. The conditions noted are these: T. cruzi in NIH/3T3, beta-gal CPRG absorbance, 4 d. The text has this: Cruzain is a cysteine protease from the tropical parasite Trypanosoma cruzi. This assay protocol is for testing followup compounds for T. Cruzi growth inhibition. See following references for additional details: Jadhav A, et al. J Med Chem. 2010 Jan 14;53(1):37-51. Mott BT, et al. J Med Chem. 2010 Jan 14;53(1):52-60. Ferreira, et al. J Med Chem. 2010 Jul 8;53(13):4891-905. Bettiol E, et al. PLoS Negl Trop Dis. 2009;3(2):e384. Assay Provider: Shoichet, Brian; University of California, San Francisco and Ana Rodriguez, New York University School of Medicine. Screening Center PI: Austin, C.P. Screening Center: NIH Chemical Genomics Center [NCGC]
NIH/3T3 cells and parasites were harvested, washed once and resuspended in DMEM supplemented with 2% FBS and Pen-Strep-Glut. […] Different numbers of NIH/3T3 cells were seeded in 96-well plates. After 3 h, compounds were added at the indicated concentrations and mixed by pipetting. BZN tablets (Rochagan, Roche) dissolved in DMSO and 4uM Amphotericin B solution (Sigma-Aldrich) were used as positive controls. Different numbers of T. cruzi parasites were added in a final volume of 200 ul/well. […] Plates were incubated at 37 degrees C for 4 h and absorbance was read at 590 nm using a Tecan Spectra Mini plate reader. […] The IC50 was determined as the concentration at which the activity (absorbance) was half that in the absence of compound. […]
Consider `Cc1ccc(OCCn2c(CCNC(=O)C3CCCCC3)nc3ccccc32)cc1`, for which the Potency is 64 µM (active).
